Six1-Eya2 blk – blocks human Six1 binding to Eya2. AID 651725. hit rate 0.56% among 360,000. Q15475+O00167. AlphaScreen GST-Six1/His-Eya2 binding, biochemical; active compounds read low. activity change, % (no concentration beside the values); in the data active = activity change below about -65%; inconclusive = mostly about -30% to -63%
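AlphaScreen with GST-Six1 and His-Eya2 (5X mix: 250 nM and 500 nM), glutathione donor and nickel acceptor beads; buffer 50 mM Tris pH 8.0, 300 mM NaCl, 1 mM TCEP; 1 h at 37 C in the dark.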
G9a inh – G9a (human) methyltransferase inhibition. Q96KQ7. G9a H3K9 monomethylation, AlphaScreen, 2 h. Potency, µM (top dose mostly 102 µM), usual class: inhibitors. hit rate 8.8% among 350,000. AID 504332; also: nearly all actives have a fitted effect of over 75% in size
Target sequence (Q96KQ7 913-1193 limits assumed): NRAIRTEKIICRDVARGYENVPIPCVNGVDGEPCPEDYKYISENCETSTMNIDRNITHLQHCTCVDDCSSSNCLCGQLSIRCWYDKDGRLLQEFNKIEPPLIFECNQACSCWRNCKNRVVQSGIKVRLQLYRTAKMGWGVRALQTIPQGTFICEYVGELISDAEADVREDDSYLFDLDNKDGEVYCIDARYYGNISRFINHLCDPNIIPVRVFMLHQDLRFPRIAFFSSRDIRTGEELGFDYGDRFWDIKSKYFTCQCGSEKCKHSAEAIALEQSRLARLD
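Methyltransferase reactions run at room temperature for 2 h (20 nM enzyme, 500 nM biotin-H3K9 peptide, 20 uM SAM) after a 15 min compound preincubation; product detected by AlphaScreen beads and anti-H3K9me1 antibody.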
BAZ2B inh – blocks human BAZ2B; Q9UIF8; Potency, µM (titrated, usually from 114 µM), most hits filed as inhibitors; AlphaScreen BAZ2B-H3K14Ac peptide displacement; hit rate 4.4% among 360,000; AID 504333; also: nearly all actives have a fitted effect of over 60% in size
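Protein-peptide AlphaScreen: BAZ2B 50 nM, b-H3K14Ac 50 nM, 1x PBS pH 7.4 + 0.01% Tween-20. Preincubation 30 min RT; cpd 30 min RT (top 110 uM); beads 20 min RT, light-protected.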
HP1b binding inh – inhibitors of HP1-beta chromodomain binding to methylated histone tails; P83916; AlphaScreen HP1-beta / biotin-H3K9me3 peptide binding; Potency, µM (highest dose often 114 µM), most hits filed as inhibitors; hit rate 0.56% among 390,000; also: nearly all actives have a fitted effect of over 70% in size
Target sequence (P83916 whole entry, looked up): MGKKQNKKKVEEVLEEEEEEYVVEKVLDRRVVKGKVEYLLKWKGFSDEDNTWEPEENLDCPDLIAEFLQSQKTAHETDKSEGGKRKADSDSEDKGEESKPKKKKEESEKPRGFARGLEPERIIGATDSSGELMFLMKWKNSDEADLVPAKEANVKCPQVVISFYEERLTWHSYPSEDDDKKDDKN
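AlphaScreen: HP1-beta (50 nM) preformed 30 min with biotin-H3(1-18)K9me3 peptide (50 nM) in PBS pH 7.4, 0.01% Tween-20. Compound added for 30 min at RT, then streptavidin donor/nickel chelate acceptor beads (10 ug/mL) for 30 min.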
CtBP-E1A inh – blocks the CtBP interaction with E1A | AlphaScreen GST-E1A/His-CtBP binding, 1536-well; active compounds read low | activity change, % (no concentration beside the values) | AID 651724 | hit rate 0.49% among 340,000; in the data active = activity change below about -65%; inconclusive = mostly about -30% to -63%
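Steps: dispense buffer (Tris pH 8.0, NaCl 300 mM, TCEP 1 mM, BSA, Tween 20); add 5X protein mix (GST-E1A, His-CtBP, 125 nM each); pin 23 nL compound; 2 h at 37 °C, dark; add 5X beads (50 ug/mL); 1 h; read.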
JMJD2A Tudor – blocks the human JMJD2A Tudor domain. AlphaScreen JMJD2A-Tudor / H3K4me3 peptide binding. Potency, µM (titrated, usually from 114 µM), most hits filed as inhibitors. hit rate 4.4% among 390,000. AID 504339; also: nearly all actives have a fitted effect of over 50% in size
Numbers stand for hits; - = inactive; ? = inconclusive; . = not tested or not shown; ! = a repeat was not active; [ ] = dose if it differs, or a comment. Shown are actives, neighbours in structure and some others; about 10% of the full set was active somewhere. Unless noted, calls follow the shape of the dose curve; as a rule, active = well fitted inhibition curve with a large enough effect; inconclusive = small, poorly fitted or top-dose-only effect; inactive = no such curve, though single readings can be large or run the other way.

SMILES	Six1-Eya2 blk	G9a inh	BAZ2B inh	HP1b binding inh	CtBP-E1A inh	JMJD2A Tudor
CCc1ccc(S(=O)(=O)N/N=C\c2cn(CC(N)=O)c3ccccc23)cc1	-	?	?	-	-	-
Cc1ccc(-c2nn(-c3cccc(F)c3)cc2CN2CCN(c3ccccn3)CC2)o1	?	?	50.1µM	?	-	35.5µM
CCOc1ccc(NC(=O)CN(C)Cc2cc(=O)n3c(-c4ccccc4)csc3n2)cc1OCC	-	50.1µM	?	-	-	-
COc1ccccc1CNC(=O)CSc1nnc2c(n1)[nH]c1ccc(F)cc12	-	-	-	-	-	-
O=C(Nc1ncn[nH]1)c1ccc(Cl)cc1Cl	-	?	50µM	-	-	-
O=C(Cc1n[nH]c(=O)c2ccccc12)Nc1cc(Cl)ccc1-n1cncn1	-	-	-	-	-	-
O=C(Nc1ccc(N2CCCC2)cc1)c1ccccc1[N+](=O)[O-]	-	13µM	-	-	.	-
CCOC(=O)Cc1ccc(NC(=O)N(Cc2ccc(CC)cc2)Cc2cn[nH]c2-c2ccc(OC)cc2)cc1	.	-	-	-	.	-
COc1cc2c(cc1OC)C(C)N(CC(=O)Nc1ccc(S(=O)(=O)N3CCCC3)cc1)CC2 (centres undefined)	-	40µM	-	-	-	-
CCOC(=O)Cc1ccc(NC(=O)Nc2cccc(OCc3cc(=O)n4cc(C)ccc4n3)c2)cc1	.	-	-	-	.	-
COc1ccc(C2Nc3ccccc3C(=O)N2Cc2ccccc2)cc1COc1ccccc1OC (centres undefined)	.	.	.	.	.	-
Cc1c(C(=O)N2CCCCCC2)c(S(=O)(=O)NCc2ccccc2Cl)c(C)n1C	-	-	?	-	-	-
O=C(c1ccc([N+](=O)[O-])s1)N1CCN(c2ncccn2)CC1	-	.	.	.	-	.
CN1CCC(N(C)C(=O)Cc2ccccc2[N+](=O)[O-])CC1	-	-	-	-	-	-
CN1c2ccccc2C(C)(C)C12C=Nc1c(cc(N3CCOCC3)c3ccccc13)O2 (centres undefined)	-	44.7µM	?	-	-	?
CCc1nnc(N/N=C/c2ccc(O)c(OC)c2)n1N	-	-[0.501 µM]	-	-	-	-
COc1ccc(/C=C/c2ccc3ccccc3[n+]2C)cc1OC	-	35µM	-	-	.	?
O=C(O)CC(C(=O)O)N1C(=O)/C(=C/c2ccc(-c3nc4ccccc4s3)o2)SC1=S (centres undefined)	-77.2	5.01µM	50.1µM	28.2µM	?	50.1µM
O=C(O)Cn1cc(C(=S)N2CCCCC2)c2ccccc21	-	10µM	-	-	-	?
O=C1NN(c2ccccc2)C(=O)/C1=C/c1ccc(-c2ccc(C(=O)O)cc2)o1	-	.	50.1µM	?	-	56.2µM
COc1cc(OC)c(NC(=O)Cc2cccs2)cc1Cl	-	-	-	-	-	-
COc1ccc(-c2cnc(SCC(=O)Nc3ccc4c(c3)OCO4)n2Cc2ccco2)cc1	?	25.1µM	?	?	?	20µM
Cc1cc(C)c2c(=O)cc(C(=O)Nc3sc4c(c3C(=O)NCc3ccccc3)CCCC4)oc2c1	.	-	-	-	.	-
CN1CCN(CCc2nc3cc(NC(=O)COc4ccc([N+](=O)[O-])cc4)ccc3n2C)CC1	-	-	-	-	-	-
CCN(CC)S(=O)(=O)c1cccc(-c2n[nH]c(=S)n2/N=C/c2ccc(Br)cc2)c1	-	?	-	-	-	?
SMILES	Six1-Eya2 blk	G9a inh	BAZ2B inh	HP1b binding inh	CtBP-E1A inh	JMJD2A Tudor
CC1(C)CCC(C)(C)NC(=S)N1	-	-	-	-	-	-
Cc1cc2c(s1)c1cnn(Cc3ccc(C(F)(F)F)cc3)c(=O)c1n2C	.	.	.	.	.	-
Cc1cc(C)cc(C(=O)NC(=S)Nc2ccc(Cc3ccncc3)cc2)c1	-	22µM	?	?	-	?
O=C(COc1ccc(Br)cc1Cl)NCCCN1CCOCC1	-	-	-	-	-	-
COc1ccc(Cl)cc1-c1cc(C(=O)N[C@H](C)c2ccccc2)[nH]n1	-	.	.	.	-	.
CN1CCN(c2ncc3ncc(=O)n(CCc4ccccc4)c3n2)CC1	.	-[0.501 µM]	.	.	.	.
COCCNCC(=O)Nc1ccc(C)c(S(=O)(=O)N2CCCCC2)c1	-	8.91µM	.	?	-	35.5µM
COc1ccc(O[C@H]2C=C[C@@H](c3ccccc3)O[C@@H]2COC(=O)CC/C(C)=N/OC[C@@H](O)[C@H]2O[C@@H]3OC(C)(C)O[C@@H]3[C@H]2O)cc1	.	79µM	?	.	.	.
COc1ccccc1-c1nnc2n1N=C(c1c(OC)cccc1OC)CS2	.	.	.	.	.	-
COc1ccc(/C=C2\Sc3ccc(C(=O)NC4CC4)cc3N(C)C2=O)cc1OC	-	-	?	-	.	-
O=C(Cc1ccccc1Cl)Nc1ccc(S(=O)(=O)Nc2nccs2)cc1	-	-	-	-	-	-
C#CCOCCOCCOCCNc1nc(N2CCN(C(=O)[C@H](CCC(=O)O)n3cc([C@@H](N)[C@H](C)CC)nn3)CC2)nc(N2CCN(C(=O)[C@H](CCC(=O)O)n3cc([C@@H](N)CCSC)nn3)CC2)n1	-	.	.	-	-	50µM
O=C(Cn1cnc2ccccc21)N/N=C/C(Br)=C/c1ccccc1	-	-	-	-	-83	-
CCOC(=O)CC1=C(C(=O)OCC)C(c2ccc(OC)cc2OC)C(C#N)=C(N)O1 (centres undefined)	-	56.2µM	-	-	-	-
CCN(CC)c1nn2c(=O)c(C(=O)NCCc3cccc(C)c3)cnc2s1	.	-	-	-	.	-
O=C(Nc1ccc(Cl)cc1)Nc1cc(S(=O)(=O)N2CCOCC2)ccc1N1CCCC1	-	40µM	-	-	-	-
CCOc1cc(/C=C2\SC(=O)N(c3ccc(O)cc3)C2=O)ccc1O	-	-[12.7 µM]	-	-	-	-
CC(=O)C(=Nc1ccc(Cl)cc1Cl)NNc1cccc(Cl)c1	?	?	14µM	?	?	56µM
Cc1ccc(S(=O)(=O)c2nc(Nc3ccccc3)sc2Cl)cc1	-	?	-	-	-	?
COC(=O)c1ccccc1N=C(SC)N(C)C	-	16µM	-	-	-	-
CN1CCN(CC(=O)Nc2nc3ccccc3s2)CC1	-	35µM	71µM	?	.	28µM
O=C(N/N=C/c1ccccn1)c1cc(C2CC2)[nH]n1	?	?	11µM	-	-68	56µM
Cc1ccc(C)c(CNC(=O)c2cnc3sc(N4CCCC4)nn3c2=O)c1	.	-	-	-	.	-
COc1cccc(C2=Nc3cccc4cccc(c34)N2)c1	-	15.8µM	39.8µM	?	-	50.1µM
CCOC(=O)C1CCCN(C(=O)Cc2c(C(=O)O)[nH]c3ccccc23)C1 (centres undefined)	-	-[2.33 µM]	-	-	-	-

Assay outcomes from PubChem.
